This is one part of a sample in which hits are shown more often than they occur.
KDM5B inhibitor: KDM5B demethylase inhibition | Potency, µM (doses to about 57.7 µM), actives largely listed as inhibitors | KDM5B demethylase, FDH-coupled NADH fluorescence (FDH is formaldehyde dehydrogenase) | Q9UGL1 | actives 2.6% (n = 220,000); active means well fitted inhibition curve with a large enough effect; further: nearly all actives have a fitted effect of over 70% in size
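KDM5BΔAP (200 nM final) in 50 mM HEPES pH 7.5, 0.01% Tween-20 was preincubated 10 min at RT with compound over a concentration range. Substrate mix (H3K4me3 12.5 µM, α-KG 25 µM, Fe²⁺, ascorbate, NAD⁺, FDH) was added, and NADH fluorescence change over 30 min gave dose-response curves.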
A number is an active result; . = inactive; ! = not confirmed by another sample.

SMILES | KDM5B inhibitor
Cc1[nH]c2ccccc2c1-c1csc(NC(=O)C2CC2)n1 | .
C[S+](=O)([O-])Nc1cccc(Nc2cnc3ccc(-c4ccccc4)nn23)c1 | .
COc1cccc(CNC(=O)c2cc(C)nc3ccccc23)c1 | .
Cc1oc(C(O)c2cncnc2)nc1C(=O)Nc1cccc([S+](C)(=O)[O-])c1 (centres undefined) | .
C=CCN(CC=C)Cc1c(C)[nH]c2c(C)cccc2c1=O | .
Cc1cc(C)c(S(=O)(=O)c2nnn3c2nc(NCCCOC(C)C)c2ccccc23)c(C)c1 | .
COc1ccc(S(=O)(=O)Nc2nc3ccccc3nc2Nc2cccc(Br)c2)cc1 | .
Cc1ccc(C2=NC3(CCN(C(=O)COc4ccc(Cl)cc4)CC3)ON2)cc1 | .
CCN1C(=O)COc2ccc(NC(=O)c3cc(=O)c4cc(C)ccc4o3)cc21 | .
CC(C)NC(=O)N1CC[C@H](c2nc3ccc(F)cc3[nH]2)C1 | .
Fc1ccccc1-c1noc(-c2nc(-c3ccc4c(c3)OCO4)no2)n1 | 25.1µM
O=S1(=O)CCN2C(c3cccc(Br)c3)=CSC2=N1 | .
COc1ccc(C(=O)NCCc2ncc(C)n2C2CCC2)c(OC)n1 | .
Cc1[nH]c(=O)[nH]c(=O)c1S(=O)(=O)Nc1ccccc1Cl | .
Cc1cccc(-n2nnnc2SCC(=O)c2ccc(Br)s2)c1 | .
CCOC(=O)c1cc2cc(C(F)(F)F)ccc2[nH]1 | .
Cc1cccc(-c2nc3cc(C)ccc3cc2CN2CCN(CCCO)CC2)c1 | .
CN(C)C[C@@H]1CN(c2ccncn2)C[C@H]1NC(=O)c1cc(Cl)ccc1F | .
Cc1cc(C(=O)NCCC(C)C)c2ccccc2n1 | .
COc1cc(NC(=O)CN2C(=O)NC3(CCCCC3)C2=O)cc(OC)c1 | .
O=C1c2cnc(-c3cccc(C(F)(F)F)c3)nc2OCCN1CC1CC1 | .
CCNc1cc(N2CCC(CCC(=O)N3CCOCC3)CC2)ncn1 | .
COc1ccc(NC(=O)N2Cc3[nH]cnc3C[C@H]2c2nc(-c3ccc(F)c(Cl)c3)no2)cc1 | .
COc1ccccc1NC(=O)c1c(C)oc2ccn(Cc3ccc(F)cc3)c(=O)c12 | 32µM
O=C(O)Cn1ccc2cc(OCC3CCN(C(=O)Cc4ccccc4)CC3)cnc21 | 40µM
SMILES | KDM5B inhibitor
COc1ccc(CN2CCNc3cc(-c4ccccc4)ncc3C2)cc1O | .
O=C(NCc1ccc(F)cc1)C1CCCN(C(=O)c2ccc3cc[nH]c3c2)C1 (centres undefined) | .
Cc1noc(C)c1-c1cc2cc(C(C)C)oc2c(NCCN(C)C)n1 | .
O=C(c1ccc2c(c1)OCO2)N1CCC2(CC(c3cccnc3)=NO2)C1 (centres undefined) | .
Cc1cc(C(=O)OCC(=O)Nc2cccc(F)c2)c2ccccc2n1 | .
COc1ccc(Nc2nccc3c(=O)cc(-c4cn[nH]c4)oc23)cc1OC | .
CC(NC(=O)c1n[nH]c2ccccc12)C(=O)N1CCN(c2ccccn2)CC1 (centres undefined) | 22µM
COc1ccc(Cl)cc1-c1ccc2c(c1)C(=O)N1CCN(C(=O)C3CCCC3)C[C@H]1C(=O)N2 | 20µM
Cc1cc(C)n2nc(C(=O)N3CCN4C(=O)CN(C)C(=O)C4C3)cc2n1 (centres undefined) | 28µM
CN1C(=O)CCC2(CNC(=O)C3(S(=O)(=O)c4ccc(Cl)cc4)CC3)CCC=C12 (centres undefined) | .
COc1cc(-c2nccc3c(=O)cc(N4CCOCC4)oc23)ccn1 | 25µM
COCCNc1ncccc1-c1noc([C@@H]2CCCN2Cc2ccncc2)n1 | 28µM
COCCNC(=O)Cn1nc(-c2ccc(C)cc2)c2ccccc2c1=O | .
O=C(CN1C(=O)S/C(=C\c2cccc(Cl)c2)C1=O)Nc1ccc2oc(=O)ccc2c1 | .
CCCCNC(=O)C12CC3CC(C1)CC(c1ccccc1)(C3)C2 | .
C=CCNC(=O)N1CC[C@@H](CC(=O)O)[C@@H](CC2=NCCc3cc(OC)ccc32)C1 | 35.5µM
COc1cccc(CNC(=O)c2ccc(Oc3ccccc3)cc2)c1 | .
Cc1cccc(C(=O)N2CCCC(c3noc(-c4cc5c(=O)[nH]c(C)cn5n4)n3)C2)c1 (centres undefined) | .
COCc1nc(C2CCCN(C(=O)c3ccc(C)s3)C2)no1 (centres undefined) | .
CCS(=O)(=O)c1ncc(N(Cc2ccccc2)Cc2ccco2)c(C(=O)Nc2ccccc2)n1 | .
Cc1cc(NC(=O)N(Cc2ccco2)Cc2cccs2)no1 | .
COc1ccc(NC(=O)CN2C(=O)NC3(CCOCC3)C2=O)cc1OC | .
O=C(NCCC1CCCC1)c1cccc2ncccc12 | .
CC(C)CNC(=O)c1ccccc1NC(=O)C1CCN(S(=O)(=O)Cc2ccccc2)CC1 | .
CC(=O)c1cccc(NC(=O)c2n[nH]c(=O)c3ccccc23)c1 | .
SMILES | KDM5B inhibitor
Cc1ccc2c(C(=O)O)cc(-c3ccncc3)nc2c1C | .
CCN(CC)c1ccc(C(=O)NCc2nnc3c(-c4nc(C(C)C)no4)cccn23)cc1 | .
Cc1sc2nc(C(C)Sc3nnnn3C3CC3)[nH]c(=O)c2c1C (centres undefined) | .
Cc1ccc(F)cc1NC(=O)COC(=O)c1n[nH]c(=O)c2ccccc12 | .
c1cnc2nc(-c3c[nH]c4ccccc34)[nH]c2c1 | 35.5µM!
O=C1[C@H]2CC[C@H](CN(Cc3ccc(-n4ccnc4)cc3)C2)N1CC1CCC1 | 20µM
Cc1ccc(N(CC(=O)N2CCN(C(c3ccccc3)c3ccccc3)CC2)S(C)(=O)=O)cc1 | .
C[N+]1(CC#Cc2ccccc2)CCC(c2ccccc2)(c2ccccc2)CC1 | .
COc1ccc(CN2CCc3nc(C(C)C)nc(-c4ccc(O)cc4)c3CC2)cc1 | .
CN1CCCN(CC(=O)N2CCN(C)C3(CCNC(=O)CC3)C2)CC1 (centres undefined) | .
Cc1noc(-c2ccc3c(c2)OCO3)c1C(=O)NCCSCc1ccccc1 | 32µM
O=C(c1ccc(Cl)cc1)N1CCC2(CC1)N=C(c1ccccc1)NO2 | .
CC(C)CN1C(=O)COC[C@@H]1[C@H](O)c1ccc(NC(=O)COc2ccccc2)cc1 | .
COc1ccc(-c2cc(C(=O)NCCC(=O)N3CCOCC3)c3ccccc3n2)cc1OC | .
Cc1ccc(-c2cc(C(=O)Nc3ccc(S(=O)(=O)N4CCCCC4C)cc3)no2)cc1 (centres undefined) | .
O=C1CC(c2noc(-c3ccccc3F)n2)CN1C1CCCCC1 (centres undefined) | .
Cc1ccccc1CNC(=O)c1cc2c(s1)CCCC2 | .
COc1ccc(-c2nc(C)nc3c2CCN(Cc2ccc(F)cc2)CC3)cc1 | .
O=C(NCc1ccc(F)cc1)c1nc(-c2ccc(Cl)cc2)c2ccccn12 | 25µM
CCCn1nc(C(=O)OCC(=O)Nc2ccc3c(c2)OC(F)(F)O3)c2ccccc2c1=O | .
Nn1c(SCc2ncc(-c3ccccc3)o2)nnc1-c1ccccc1Cl | .
CCC(=O)N1CCc2c(sc3ncnc(NCc4ccccn4)c23)C1 | 28.2µM
O=C(Nc1ccc2c(N3CCCCC3)ncnc2c1)C1CCC1 | .
CN1CCCC2(CCN(C(=O)c3cc(=O)[nH]c4ccc(F)cc34)C2)C1=O (centres undefined) | 25µM
COc1cc(/C=C(/C#N)c2nc3ccccc3o2)ccc1O | .
SMILES | KDM5B inhibitor
COc1ccc(CN2CCNc3cnc(Nc4ccccc4)cc3C2)cn1 | 35.5µM
CS(=O)(=O)c1ccc(OC[C@H]2C[C@@H](NC(=O)c3cncnc3)[C@H](O)[C@@H]2O)cc1 | .
Cc1nc(NC(=O)C(C)C)ccc1I | .
O=C(CCc1nc(-c2ccc(Cl)cc2)no1)Nc1cccc(S(=O)(=O)NC2=NCCC2)c1 | .
Cc1ccc(C2=NC3(CCN(C(=O)Cc4ccc(F)cc4)CC3)ON2)cc1 | .
CN=c1scc(-c2ccccc2)n1/N=C/c1ccsc1 | .
O=C(CCn1nnc2ccccc21)OCC(=O)c1ccccc1 | .
